# Compound activity from PubChem.
# S1P4 agonist = S1P4 receptor agonists, primary screen, cell-based. Sphingosine 1-phosphate receptor 4 (Homo sapiens), O95977. S1P4-expressing cell line, agonist reporter assay. activation, % at 4.98 µM. 0.35% of 220,000 active; in the data active = activation above about 11%;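 also: 0% = DMSO vehicle and 100% = reference agonist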
# S1P3 antag = S1P3 receptor antagonists, primary screen, cell-based; Sphingosine 1-phosphate receptor 3 (Homo sapiens), Q99500; CHO S1P3 NFAT-BLA reporter, FRET fluorescence, antagonist mode; inhibition, % at 4.98 µM; 0.27% of 170,000 active;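 active = inhibition above the plate cutoff, the mean inhibition of test wells on that plate plus 3 SD, cut at about 28% in these data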;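 also: cells challenged with S1P at its EC80 of 0.8 µM; blue over green emission ratio from cleaved BLA substrate after 4 h stimulation; 0% = S1P-stimulated wells and 100% = unstimulated DMSO-only wells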
# Target sequence (Q99500 whole entry, looked up): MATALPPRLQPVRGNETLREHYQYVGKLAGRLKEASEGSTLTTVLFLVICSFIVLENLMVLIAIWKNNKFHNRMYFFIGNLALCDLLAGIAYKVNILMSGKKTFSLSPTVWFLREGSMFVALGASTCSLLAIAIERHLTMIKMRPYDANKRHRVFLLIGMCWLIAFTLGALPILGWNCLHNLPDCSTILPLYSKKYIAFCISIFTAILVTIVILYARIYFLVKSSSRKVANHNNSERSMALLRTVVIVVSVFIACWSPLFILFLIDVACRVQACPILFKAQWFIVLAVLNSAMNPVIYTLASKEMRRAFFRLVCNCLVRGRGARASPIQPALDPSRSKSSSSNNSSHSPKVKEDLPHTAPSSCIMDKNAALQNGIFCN
# ROMK primary = ROMK potassium channel modulators, primary screen, cell-based, thallium flux, MLSMR library. Tet-inducible ROMK, thallium flux fluorescence; actives lie on both sides. B-score at 10 µM. 2% of 130,000 active;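 active = signal ratio slope over the read window, or its plate-corrected B-score, at least 3 SD from the plate mean, either direction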;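 also: B-score of the F/F0 ratio slope over 7 to 12 s after thallium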
# Cl transport mod = KCC2 cotransporter modulators, thallium flux, primary screen, cell-based, HEK293 KCC2, FluoZin-2 fluorescence, MLSMR; Solute carrier family 12 member 5 (Homo sapiens), Q9H2X9; KCC2 cells, thallium flux FluoZin-2 fluorescence; B-score of Tl+ flux slope (higher = more flux/activation; lower = inhibition) at 10 µM; 2.2% of 190,000 active; AID 1456, 2008;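 active = thallium flux slope and its plate-corrected score both differing from the plate sample mean at a set confidence after two filtering rounds, in either direction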;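 also: slope of fluorescence scaled to starting intensity during 10 to 20 s after thallium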
# RAM inhibit = inhibitors of the yeast RAM network, primary screen, dse1pr::URA3 reporter, 5-FOA selection | S. cerevisiae dse1pr::URA3 reporter, 5-FOA growth OD615, 2 d; analog-sensitive cbk1-as2 kinase mutant strain | inhibition, % at 50 µM | 1.8% of 190,000 active | AID 868, 2007;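 active = inhibition above a set limit, 3 SD over mean compound inhibition, cut at about 8.4% in these data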;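 also: 0% = DMSO-only wells with no growth and 100% = 10 µM 1-NA-PP1 full growth; inhibition rescues growth on 5-FOA so higher OD means more RAM inhibition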
# S1P4 antag = S1P4 receptor antagonists, primary screen, cell-based; Sphingosine 1-phosphate receptor 4 (Homo sapiens), O95977; S1P4-expressing cells, antagonist mode, reporter read-out; inhibition, % at 4.98 µM; 0.26% of 220,000 active; in the data active = inhibition above about 29%;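 also: 0% = wells stimulated with agonist and 100% = vehicle wells without agonist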
# ROMK hit retest = ROMK channel modulator hit retest, confirmation, cell-based, thallium flux, duplicate, resupplied hits; shares compounds with ROMK primary; fluorescence ratio; stronger effect = lower value; normalized thallium flux (F/F0 slope) at 10 µM; 54% of 3,000 active; AID 1917, 2009;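 active = Flux at 10 µM at least 3 SD below or above vehicle control mean in one or both replicates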
# * marks the source's active call; other numbers are inactive results; i = inactive; ? = inconclusive; / = not tested or not shown. Compounds with a hit are over-represented: about 5.1% of the library has one in this group of screens.
SMILES,S1P4 agonist,S1P3 antag,ROMK primary,Cl transport mod,RAM inhibit,S1P4 antag,ROMK hit retest
O=C(Cc1cccc2ccccc12)N/N=C/c1ccncc1,-0.5,-12.6,-6.59*,0.899,0.2,-9.9,0.0798
CCN1CC(CN(C)Cc2cn(-c3cccc(C)c3)nc2-c2cccc(F)c2)CC1=O (stereo not given),-1.4,-16.0,-0.00696,-0.00886,1.1,-14.3,/
S=C(NCc1ccco1)Nc1ccc(Oc2ccccc2)cc1,-2.4,-1.6,-0.276,-2.03,1.8,7.1,/
Cc1ccc(N(C(=O)c2csnn2)C(C(=O)NC(C)(C)C)c2cccnc2)cc1 (stereo not given),0.0,-9.8,0.445,0.0862,1.7,-13.2,/
O=[n+]1c2c(n([O-])c3cc(F)c(N4CCCC4)cc31)CCCC2,-1.9,20.8,-6.33*,/,3.2,6.6,0.0433*
CC(CN1CCNCC1)(NS(=O)(=O)c1ccccc1)c1ccccc1 (stereo not given),1.9,-41.1,-4.46*,/,-1.0,-1.8,0.0619*
Cc1ccc(NC(=O)Cc2ncc(C(F)(F)F)cc2Cl)cc1Cl,-0.5,/,/,0.00696,3.3,-6.5,0.0675*
Nc1c(C(=O)N/N=C/c2ccc(Cl)cc2)cnn1-c1ccccc1,-1.0,0.0,-1.62,1.03,/,-1.1,/
CCNC(=O)CC1C(=O)N(C)C(=S)N1NC(=O)c1ccc(Cl)cc1 (stereo not given),0.6,/,/,1.25,0.0,-2.6,0.0762
COC(=O)C1CCN(S(=O)(=O)c2ccc(OC)cc2)CC1,-1.6,/,-0.834,/,0.7,-20.9,/
COc1ccccc1-c1cc(C(=O)NCCc2ccccc2)no1,-1.7,/,3.51*,/,4.6,-11.7,0.0761
CCCCCCCCCC[n+]1cccc2c3ccccc3ccc21,1.5,5.8,/,-1.91,-2.0,-8.9,0.0352*
COc1ccc(CC(=O)Nc2cccc(-c3ccc4nnc(C)n4n3)c2)cc1OC,1.0,-5.0,-1.41,-0.635,1.6,-21.9,/
COc1ccc(/C=N/NC(=O)c2c(C)nc3ccccn23)cc1[N+](=O)[O-],0.4,-1.6,/,0.157,/,18.9,/
CC(C)(C)NC(=O)C(=O)N/N=C/c1ccc(Br)cc1,2.7,/,-0.615,/,1.2,-2.6,/
N#C/C(=N\Nc1cccc(C(F)(F)F)c1)C(=O)c1ccsc1,-1.0,-15.1,/,-4.34,/,13.0,/
N#Cc1c2n(c(=S)n(-c3ccc(F)cc3)c1=O)CCCCC2,-0.2,-6.5,0.303,-0.519,2.2,-3.8,/
O=C(Nc1ccc(NC(=O)C2CCCCC2)nc1)c1cccs1,0.5,-10.2,-0.564,0.079,5.9,7.9,/
O=[n+]1c2c(n([O-])c3cc(F)c(N4CCCC4)cc31)CCC2,0.6,1.5,/,i,/,-23.2,/
COc1ccc(NC(=O)CSc2ccccc2)c([N+](=O)[O-])c1,-1.3,-2.8,-1.16,-1.72,-0.7,3.9,/
CCCCCCN=C(C)c1ccccc1O,-0.3,12.0,/,0.497,/,-2.9,/
Cc1ccc(NC(=O)c2ccc(Nc3ccccc3F)nc2)cc1,0.0,3.7,2.72*,-0.393,0.9,-16.9,0.0814
CN(C(=O)CO/N=C/c1ccc(OC(F)F)cc1)C1CCS(=O)(=O)C1 (stereo not given),0.3,-18.2,-10*,0.459,1.9,1.2,0.0733
O=C(/C=C/c1cccs1)c1ccc(N2CCOCC2)cc1,-1.5,-9.9,2.5*,-0.257,3.5,3.5,0.0758
CCCCNC(=O)/C(C#N)=C/c1cccnc1,-0.8,0.8,-3.27*,1.47,4.5,-13.1,0.05*
SMILES,S1P4 agonist,S1P3 antag,ROMK primary,Cl transport mod,RAM inhibit,S1P4 antag,ROMK hit retest
Cc1ccccc1OCC(O)Cn1c(=N)n(Cc2ccccc2)c2ccccc21 (stereo not given),-1.5,5.4,-4.65*,1.37,/,7.4,0.0497*
Cc1ccc(NCc2nnc(SCC(=O)NCc3ccco3)n2CC2CCCO2)cc1Cl (stereo not given),-0.4,5.3,-2.77*,-0.871,2.6,6.0,0.0666*
CC(C)(C)Nc1nc(NN)nc(NC(C)(C)C)n1,-0.9,/,-5.22*,0.0534,0.7,-4.5,0.0509*
O=C(Nc1ncn[nH]1)c1ccc(S(=O)(=O)N2CCOCC2)cc1,-2.3,-21.9,0.0791,-1.07,-0.4,-0.6,/
Cc1nnc(N/N=C/c2ccc(-c3ccccc3F)o2)n1N,-0.5,-16.6,-2.46*,-1.49,2.1,-8.7,0.0594*
CC(=O)Nc1ccc(S(=O)(=O)N(C)c2ccc(OCC(=O)OCC(=O)NCc3ccco3)cc2)cc1,-0.9,17.9,/,0.0194,/,15.4,/
CC(C)N(C(=O)COC(=O)[C@@H]1CC(O)CN1S(=O)(=O)c1ccc(C(C)(C)C)cc1)C(C)C (stereo not given in full),0.1,2.5,0.795,-0.0323,2.4,-3.9,/
Cc1ccc(NC(=O)NCc2ccccn2)cc1,1.6,3.5,-0.884,-0.00151,1.5,-10.0,/
CCCCn1c(=N)n(CCOc2ccc(C)cc2)c2ccccc21,-0.2,11.9,-3.5*,0.222,2.3,7.7,0.0505*
COc1cc(NC(=O)c2cc(-c3cccs3)on2)cc(OC)c1OC,0.1,4.7,4.07*,-0.623,-0.3,18.5,0.0844
O=C(O)C(=O)Cc1c[nH]c2ccccc12,-4.2,-1.0,-1.25,-1.74,0.0,-10.9,/
CC1Cc2ccccc2N1CC(=O)Nc1ccc(Cl)c(S(=O)(=O)N(C)C)c1 (stereo not given),-0.8,-13.6,-1.62,-0.108,2.8,4.4,/
O=C(Oc1ccccc1/C=C\C(=O)c1cc2ccccc2o1)c1ccccc1,0.1,2.5,1.52,0.142,8.2,1.5,/
Cc1ccc(NC2CC(C)NC(=S)N2)cc1 (stereo not given),-0.1,-5.5,/,-0.0964,/,-10.9,/
C[C@H](NC(=O)c1nc[nH]c1C(=O)NC1CCN(C(=O)OC(C)(C)C)CC1)C(=O)OCc1ccccc1,0.9,-8.9,/,-1.36,0.2,10.4,/
CCOc1ccc(NC(=O)N[C@@H](CCSC)C(=O)OC)cc1,-1.0,/,2.36*,0.451,-0.6,-9.9,?
CCCCCCn1c2c(c(=N)c3c1CCC3)CCC2,-0.3,-26.6,/,/,1.9,-1.6,/
CC(=N/O)/C(C)=N\NC(=O)c1ccccn1,-3.1,-16.9,-3.88*,-0.0314,0.6,4.2,0.0715
Cc1nc(NC(=O)c2cccnc2)ccc1Br,1.4,3.1,/,0.131,0.3,-1.6,0.0793
CCN1C(=O)/C(=C/c2ccc(C)s2)NC1=S,-2.3,/,4.64*,/,1.9,-7.9,0.0936
Cc1nn(-c2ccccc2)c(N2CCCC2)c1/C=C1\N=C(c2ccc(F)cc2)OC1=O,0.5,0.8,-1.48*,-0.0762,6.2,-1.3,0.0657*
